# Experimental data reported in PubChem BioAssay (Tox21).
# Inconclusive results are not listed. A call without a number means that no potency is given here. Unmarked numbers belong to inactive results. Active and inactive are the calls of the source. Calls come from the whole dose curve; as a rule, active = well fitted cell-killing curve with a large enough effect in the repeat runs; inconclusive = weak or mixed curves, or effect the other way; inactive = flat fitted curve, though single readings scatter.
# Experiment: cAMP Responsive Elements (CRE) small molecule antagonists, cell-based qHTS assay: qHTS cell viability counter screen (AID 2060913); note: nearly all actives have a fitted effect of over 40% in size
# Conditions: CRE-bla HEK293T viability, CellTiter-Glo luminescence, 5 h; series mostly up to 92.4 µM
# Description: U.S. Tox21 Program National Center for Advancing Translational Sciences [NCATS] Division of Preclinical Innovation [DPI] U.S. Environmental Protection Agency [EPA] National Institutes of Environmental Health Sciences [NIEHS] National Toxicology Program [NTP] U.S. Food and Drug Administration [FDA] Tox21 Assay Overview: CREB (cyclic-AMP Responsive Element Binding Protein) is a cellular transcription factor. It binds to certain DNA sequences called cAMP Responsive Elements (CRE) and regulates the transcription of the genes. […] This cell line can be used to find agonists/antagonists of the cyclic AMP signaling pathway. The activation of the report gene under culture conditions can be detected by fluorescence intensity. This cell line has been used to screen the Tox21 10K compound library to identify agonists that induce oxidative stress. The cytotoxicity of the Tox21 compound library against the CRE-bla cell line was tested in parallel by measuring the cell viability using CellTiter-Glo assay (Promega, Madison, WI) in the same wells.
# Tox21 Assay Protocol Summary: CRE-bla Hek 293T cells were suspended in assay medium (DMEM containing 10% dialyzed FBS, 0.1 mM NEAA, 1 mM sodium pyruvate and 25 mM HEPES) and dispensed at 2,000 cells/4 uL /well into 1536-well black wall/clear bottom plates using a Multidrop Combi (ThermoFisher Scientific, Waltham, MA) dispenser. After the assay plates were incubated at 37 C/5% CO2 for 18 hrs, 23 nL of compounds dissolved in DMSO, positive controls or DMSO only was transferred to the assay plate by a pintool workstation (Kalypsys, San Diego, CA), followed by addition of 1 uL of 1.25uM NKH477 (0.25 uM as final concentration) in assay medium using a Flying Reagent Dispenser (Aurora Discovery, San Diego, CA). The plates were incubated at 37 C and 5% CO2 for 3 hrs. Then 1 uL of LiveBLAzer B/G FRET substrate (Invitrogen, Carlsbad, CA) was added to each well using Bioraptr Flying Reagent Dispenser (FRD, Aurora Discovery, San Diego, CA). The plates were incubated at room temperature for 2 h, then fluorescence intensities were measured using an Envision plate reader (PerkinElmer, Shelton, CT) at Excitation 405nm, Emission 460nm and 530nm. The % activity was determined from the ratio of 460nm/530nm. For cell viability readout that measures cytotoxicity, 4 uL /well of CellTiter-Glo reagent was added into the assay plates using Bioraptr FRD. After 30 min incubation at room temperature, the luminescence intensity in the assay plates was measured using a ViewLux (PerkinElmer, Shelton, CT) plate reader.
Compound,Potency,"viability change, negative = cytotoxic"
O=S(=O)(c1ccc(OCc2ccccc2)cc1)c1ccccc1O,inactive,–
O=C(CCCN1CC=C(n2c(=O)[nH]c3ccccc32)CC1)c1ccc(F)cc1,inactive,–
O=C(Oc1ccccc1)c1ccccc1,inactive,–
CCC(=O)C(=O)CC,inactive,–
CCN(CC)C(=S)SSC(=S)N(CC)CC,inactive,–
O=CC(=O)c1ccccc1,inactive,–
Cc1ccc(S(=O)(=O)O)cc1C,inactive,–
Cc1nc2c([nH]1)c(=O)n(C)c(=O)n2Cc1ccco1,inactive,–
C#CC(C)(O)CC(C)C (stereo not given),inactive,–
C=C(C)c1cccc(C(C)(C)N=C=O)c1,inactive,–
CCCCCCCCCOC(=O)c1ccccc1C(=O)OCCCCCCCCC,inactive,–
FC(F)(F)/C(=N\OCC1OCCO1)c1ccc(Cl)cc1,inactive,–
CC(C)=CCCC(C)C=O (stereo not given),inactive,–
CC1(C)NC(=O)NC1=O,inactive,–
CCCCCCCCCCCCCCCCCCCl,–,-1.12% [at 8.39 µM]
Nc1ccn([C@@H]2O[C@H](CO)[C@@H](O)C2O)c(=O)n1 (stereo not given in full),inactive,–
NC(=O)c1cccc([N+](=O)[O-])c1,inactive,–
CCN1CCCC1CNC(=O)c1cc(S(N)(=O)=O)ccc1OC (stereo not given),inactive,–
CC(=O)[C@]1(O)Cc2c(O)c3c(c(O)c2[C@@H](O[C@H]2C[C@H](N)[C@H](O)[C@H](C)O2)C1)C(=O)c1ccccc1C3=O,inactive,–
C#CC(O)CCCCC (stereo not given),inactive,–

Compound,Potency,"viability change, negative = cytotoxic"
CC(=O)CC(C)C,inactive,–
CN(C)CCCCl,inactive,–
[O-][N+](=Nc1ccccc1)c1ccccc1,inactive,–
COc1cc(C)nc(-n2nc(C)cc2OC)n1,inactive,–
O=P(O)(O)Oc1ccccc1,inactive,–
CCOC(=O)C1=NN(c2ccc(Cl)cc2Cl)C(C)(C(=O)OCC)C1 (stereo not given),inactive,–
CCN[C@@H]1C[C@H](N)[C@@H](OC2OC(CN)=CCC2N)[C@H](O)[C@H]1O[C@H]1OC[C@](C)(O)[C@H](NC)[C@H]1O (stereo not given in full),–,1.22% [at 0.349 µM]
CC[N+](C)(CC)CCOC(=O)C(O)(c1ccccc1)C1CCCCC1 (stereo not given),inactive,–
CC(C)NCC(O)COc1cccc2ccccc12 (stereo not given),inactive,–
O=C(CCCN1CCN(c2ccccn2)CC1)c1ccc(F)cc1,inactive,–
Nc1cccc(S(=O)(=O)c2cccc(N)c2)c1,inactive,–
CCCCOc1ccc(N)cc1,inactive,–
O=C(/N=N/C(=O)OCc1ccccc1)OCc1ccccc1,inactive,–
CCCC(C)CC (stereo not given),inactive,–
CC(C)CCCC(C)(C)O,inactive,–
C=CCSCC1Nc2cc(Cl)c(S(N)(=O)=O)cc2S(=O)(=O)N1 (stereo not given),inactive,–
O=C(O)c1ccc2c(c1)nc(C(=O)NC1CCN(C3CC3)CC1)n2Cc1cc(-c2ccc(Cl)s2)on1,–,-0.942% [at 18.9 µM]
CCC(=O)c1ccc2c(c1)N(CCCN(C)C)c1ccccc1S2,inactive,–
CCCCOC(=O)c1ccc(N)cc1,inactive,–
CSC(=O)c1cccc2nnsc12,inactive,–
